Compounds without any hit were thinned out: in the full panel of roughly 79,000, 15% have a hit. The source made the active and inactive calls. Rule as the data show it: active = growth inhibition above about 70%; inactive = the rest.
Experiments:
[1] = NCI Yeast Anticancer Drug Screen. Data for the rad52 strain (AID 147);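 also: 0% = growth of vehicle-treated control cultures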; settings: S. cerevisiae rad52 mutant growth inhibition, active compounds read high
Outline: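 The repair-mutant yeast strain was incubated with compounds, then growth was read and inhibition derived relative to vehicle.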

[2] = NCI Yeast Anticancer Drug Screen. Data for the wt1 strain (AID 149);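 also: 0% = growth of vehicle-treated wt1 cultures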; settings: S. cerevisiae wt1 strain (SPY 50644) growth inhibition, active compounds read high
Outline: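 Compounds are added to wt1 yeast cultures. Growth is then measured. Inhibition is expressed relative to vehicle-treated controls.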

[3] = NCI Yeast Anticancer Drug Screen. Data for the rad50EPP+ strain (AID 151);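 also: 0% = growth of vehicle-treated control cultures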; settings: S. cerevisiae rad50 mutant strain, active compounds read high
Outline: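 Vehicle-normalised growth inhibition; rad50EPP+ yeast strain, altered in DNA damage repair, compound-treated.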

[4] = NCI Yeast Anticancer Drug Screen. Data for the mgt1 strain (AID 153); settings: S. cerevisiae mgt1 mutant growth inhibition, active compounds read high
Outline: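 Vehicle-normalized growth inhibition is determined in mgt1 yeast, a strain selected for a defined alteration in DNA repair or cell cycle control.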

[5] = NCI Yeast Anticancer Drug Screen. Data for the rad50 strain (AID 155);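 also: 0% = growth of vehicle-only cultures of the same strain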; settings: S. cerevisiae rad50 strain growth inhibition, active compounds read high
Outline: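 Inhibition values express reduced yeast growth in compound-treated cultures relative to vehicle-treated controls.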

[6] = NCI Yeast Anticancer Drug Screen. Data for the mec2-1 strain (AID 157); settings: S. cerevisiae mec2-1 strain, active compounds read high
Outline: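 Mutant yeast (mec2-1) grown with compound; growth inhibition relative to vehicle control reported.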

[7] = NCI Yeast Anticancer Drug Screen. Data for the rad14 strain (AID 159);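 also: 0% = growth of vehicle-treated control cultures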; settings: S. cerevisiae rad14 strain growth inhibition, active compounds read high
Outline: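 A mutant yeast strain defective in DNA damage repair is treated with compound; inhibition of its growth is scored against untreated, vehicle-exposed cultures.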

[8] = NCI Yeast Anticancer Drug Screen. Data for the sgs1 mgt1 strain (AID 161);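 also: 0% = growth of cultures given vehicle only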; settings: S. cerevisiae sgs1 mgt1 strain, active compounds read high
Outline: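 Yeast cells carrying a defined DNA-repair defect were exposed to test compounds. Growth inhibition was measured relative to vehicle-treated controls.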

[9] = NCI Yeast Anticancer Drug Screen. Data for the CLN2oe strain (AID 163);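 also: 0% = growth of vehicle-only control cultures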; settings: S. cerevisiae CLN2oe strain, active compounds read high
Outline: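 Compounds are applied to yeast harbouring a defined cell-cycle control change; reduced growth compared with vehicle-treated controls gives the value.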

[10] = NCI Yeast Anticancer Drug Screen. Data for the cln2 rad14 strain (AID 165);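 also: 0% = growth equal to vehicle treated cultures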; settings: S. cerevisiae cln2 rad14 strain, active compounds read high
Outline: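 Readout is yeast growth inhibition versus vehicle-treated controls, using a strain with cln2 and rad14 alterations exposed to compound.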

[11] = NCI Yeast Anticancer Drug Screen. Data for the bub3 strain (AID 167); settings: S. cerevisiae bub3 mutant strain, active compounds read high
Outline: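 Steps: expose the mutant yeast strain to compound; grow alongside vehicle-treated cultures; measure growth; express inhibition against the vehicle cultures.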

[12] = NCI Yeast Anticancer Drug Screen. Data for the wt2 strain (AID 169);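 also: 0% = growth of vehicle-treated yeast cultures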; settings: S. cerevisiae wt2 strain growth inhibition, active compounds read high
Outline: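 Against vehicle-treated controls, the growth of yeast exposed to each compound was compared, and the inhibition was recorded.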

[13] = NCI Yeast Anticancer Drug Screen. Data for the mlh1 rad18 strain (AID 175); settings: S. cerevisiae mlh1 rad18 strain growth inhibition, active compounds read high
Outline: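 Genetically defined yeast (DNA repair-deficient) exposed to compounds; growth inhibition determined relative to vehicle.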

[14] = at 5.0 µM (retest, dose inferred, filed as 0.5)
[15] = at 50.0 µM (retest, dose inferred, filed as 5.0)

Measured: growth inhibition

CC(C)/C(Cl)=N\OC(=O)Nc1ccc(F)cc1
active: [1]; at 100.0 µM 78% | [3]; at 100.0 µM 98% | [4]; at 33.0 µM 78% | [4]; at 100.0 µM 99% | [5]; at 100.0 µM 81% | [6]; at 100.0 µM 95% | [8]; [15] 86% | [8]; at 50.0 µM 88.7% | [11]; [15] 83% | [11]; at 50.0 µM 73.8% | [11]; at 100.0 µM 99% | [12]; at 33.0 µM 86% | [12]; at 100.0 µM 99%
inactive: [1]; at 1.2 µM 3% | [1]; at 3.7 µM 6% | [1]; at 11.0 µM 11% | [1]; at 33.0 µM 20% | [2]; at 1.2 µM 2% | [2]; at 3.7 µM -1% | [2]; at 11.0 µM -3% | [2]; at 33.0 µM -5% | [2]; at 100.0 µM -3% | [3]; at 1.2 µM 1% | [3]; at 3.7 µM 11% | [3]; at 11.0 µM 24% | [3]; at 33.0 µM 57% | [4]; at 1.2 µM 3% | [4]; at 3.7 µM 0% | [4]; at 11.0 µM 6% | [5]; at 1.2 µM 5% | [5]; at 3.7 µM 10% | [5]; [14] 24% | [5]; at 11.0 µM 12% | [5]; at 33.0 µM 23% | [5]; [15] 48% | [5]; at 50.0 µM 10.7% | [6]; at 1.2 µM 6% | [6]; at 3.7 µM 10% | [6]; [14] 35% | [6]; at 11.0 µM 13% | [6]; at 33.0 µM 23% | [6]; [15] 63% | [6]; at 50.0 µM 34% | [7]; at 1.2 µM 4% | [7]; at 3.7 µM 8% | [7]; at 11.0 µM 11% | [7]; at 33.0 µM 13% | [7]; at 100.0 µM 69% | [8]; [14] 26% | [9]; at 1.2 µM 12% | [9]; at 3.7 µM 16% | [9]; at 11.0 µM 15% | [9]; at 33.0 µM 14% | [9]; at 100.0 µM 15% | [10]; [14] 27% | [10]; [15] 29% | [10]; at 50.0 µM 38.8% | [11]; at 1.2 µM 13% | [11]; at 3.7 µM 22% | [11]; [14] 52% | [11]; at 11.0 µM 32% | [11]; at 33.0 µM 45% | [12]; at 1.2 µM -1% | [12]; at 3.7 µM -2% | [12]; at 11.0 µM 3% | [13]; [14] 33% | [13]; [15] 54% | [13]; at 50.0 µM -41.8%

— PubChem BioAssay (NCI)
